In the supplement of paper PMC9948646:
Unmarked numbers belong to inactive results.

System: gramicidin D channels in DC22:1PC lipid vesicles (bilayer-modifying potency)
Experiment: initial Tl+ fluorescence quench rate relative to no-drug control (NormRate, gramicidin monomer-dimer shift) (ratio (fold of control)); higher = stronger bilayer-modifying effect (equilibrium shifted toward conducting dimers), active = 1.5 or more
Settings: 10 µM; lipid concentration 50 µM; temperature: 25 °C
Method: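 Stopped-flow fluorescence quench assay: ANTS-loaded DC22:1PC large unilamellar vesicles doped with gramicidin D (1:2000), 50 µM lipid, equilibrated 10 min with 10 µM drug (0.1% DMSO), mixed with Tl+ quench buffer at 25°C. Initial quench rate (Tl+ influx) was fitted with a modified stretched exponential and normalised to the no-drug control rate (NormRate); duplicates from two independent LUV preparations (triplicates for 7 drugs).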

Structure (SMILES) | initial Tl+ fluorescence quench rate
CNc1snc(C)c1C(=O)NCCOc1ccc(OC)cc1 | 1.06
COc1ccc2nc(C)cc(OCC(=O)Nc3ccccc3OC)c2c1 | 1.11
Cc1nc(-c2cccc(NCc3ccccc3)c2)[nH]c1C | 1.24
CC(C)[C@H](C(=O)Nc1ccc(S(=O)(=O)N(C)C)cc1)c1ccc(Cl)cc1 | 4.3 (active)
Cc1ccc(C(=O)Nc2ccc(S(=O)(=O)O)c3cc(S(=O)(=O)O)cc(S(=O)(=O)O)c23)cc1NC(=O)c1cccc(NC(=O)Nc2cccc(C(=O)Nc3cc(C(=O)Nc4ccc(S(=O)(=O)O)c5cc(S(=O)(=O)O)cc(S(=O)(=O)O)c45)ccc3C)c2)c1 | 2.56 (active)
c1cc(C2=NCCN2)cc(-c2cc(-c3ccc(C4=NCCN4)cc3)no2)c1 | 1.17
CC(C)n1ncc2c(C(=O)NC[C@H](c3cccs3)N3CCOCC3)cc(-c3ccccc3)nc21 | 2.74 (active)
COc1cc(C2=NCCN2)ccc1-n1cc(-c2cccc(C3=NCCN3)c2)nn1 | 1.15
O=C(Nc1cccnc1)c1c(O)c2cccc3c2n(c1=O)CC3 | 1.07
Cc1[nH]c2ccccc2c1[C@@H](c1cccs1)N1CCN(C)CC1 | 1.44
CNC(=O)[C@H]1Cc2ccccc2N1C(=O)Cc1ccc(F)cc1 | 1.04
Nc1ncnc2c1c(-c1cnc3ccccc3c1)nn2CC1CCNCC1 | 1.07
COC[C@H](C)NC(=O)CSc1ncnc2sc(-c3ccccc3)cc12 | 1.33
Nc1nc(N)c2c3c(sc2n1)CN(Cc1ccccc1)CC3 | 1.04
O=C(Nc1cccc(-c2ccc(NCCCN3CCCC3)nc2)c1)c1ccccc1 | 1.2
COc1cccc(-c2nc3c(N4CCCC4)cccc3n2C[C@H]2CCCN2)n1 | 1.21
Cc1nn(C(=O)Nc2cccc(C(F)(F)F)c2)c(C)c1Sc1ncccn1 | 2 (active)
Cc1ccc2nc(Cl)c(CNCc3cccs3)cc2c1 | 1.03
O=C(Nc1nc(-c2ccccn2)cs1)[C@H]1C[C@@H]1c1ccccc1F | 1.41
COc1cc(C2=NCCN2)ccc1-c1cn(-c2cccc(C3=NCCN3)c2)nn1 | 1.01
CC(=O)Nc1ccc(NC(=O)c2cc(-c3cc(Cl)ccc3O)[nH]n2)cc1 | 1.06
CNC(=O)[C@@H]1Cc2c([nH]c3cc(Cl)ccc23)C2(CCN(CCc3ccccc3)CC2)N1 | 2.52 (active)
Cc1cc(C)n(-c2ccc(NC(=O)C3CCN(Cc4cnc(C)s4)CC3)cc2)n1 | 1.01
